Screens as filed in PubChem BioAssay.
An excerpt weighted towards active compounds, which were near 7.4% of everything screened.
ELG1 genotox – induces genotoxicity in HEK293T cells with luciferase-tagged ELG1; HEK293T ELG1-luciferase reporter, luminescence, 16 h; Potency, µM (top dose mostly 46 µM), inactives show at the top dose activity change, positive = activation, usual class: activators; actives 1.3% (n = 330,000); also: % of control where 0% means no effect; nearly all actives have a fitted effect of over 60% in size
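HEK293T cells expressing luciferase-tagged ELG1 were treated with compound or DMSO for 16 hr at 37°C. Luciferase activity was then read after 30 min with ONE-Glo at room temperature; rising signal flags genetic stress.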
SMN2 splice up – enhancers of SMN2 splice variant expression. Potency, µM (series often up to 46.1 µM), for the others: top-dose activity change, positive = activation, most hits filed as activators. actives 2.8% (n = 210,000). HEK293 SMN2-luciferase splicing reporter, luminescence, 30-36 h; also: % of control where 0% means no effect; nearly all actives have a fitted effect of over 55% in size
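HEK293 cells carry an SMN2 minigene-luciferase reporter in which exon 7 inclusion puts luciferase in frame. Cells were seeded at 2000 cells/well, attached for 10-12 hours, then exposed to compounds for 30-36 hours at 37C before ONE-Glo luminescence.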
Rab9 promoter act – activators of Rab9 promoter; Huh7 Rab9 promoter-luciferase reporter, luminescence, 24 h; Potency, µM (top dose mostly 9.22 µM), without a hit: at the highest dose activation, negative = inhibition, actives largely listed as activators; actives 2.8% (n = 320,000); also: % of control where 0% means no effect; nearly all actives have a fitted effect of over 60% in size
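Quantitative HTS format; Huh7 Rab9-luciferase reporter cells (1500/well) receive compound 2 h post-plating, incubate 24 h at 37 °C, then get luciferase reagent for 10 min before luminescence reading.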
NPC1 prom act – activators of NPC1 promoter; Potency, µM (highest dose often 9.22 µM), inactives show at the top dose activation, hits mostly activators; Huh7 NPC1 promoter luciferase reporter, 24 h; AID 485313; actives 2.4% (n = 320,000); also: % of control where 0% means no effect; nearly all actives have a fitted effect of over 60% in size
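Readout is luciferase luminescence, reflecting NPC1 promoter activation in stably transfected Huh7 cells after 24 h compound exposure at 37 °C in reduced-serum medium with 10% FBS.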
FLuc modulator – firefly luciferase modulation, counter-screen for miR-21 project | actives 6.9% (n = 360,000) | purified FLuc, Km substrates, luminescence inhibition | Potency, µM (series often up to 57.5 µM), without a hit: at the highest dose activity change, negative = inhibition, most hits filed as inhibitors;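 also: plate controls were vehicle for no effect and reference inhibitor for full effect; nearly all actives have a fitted effect of over 55% in size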
Target sequence (P08659 whole entry, looked up): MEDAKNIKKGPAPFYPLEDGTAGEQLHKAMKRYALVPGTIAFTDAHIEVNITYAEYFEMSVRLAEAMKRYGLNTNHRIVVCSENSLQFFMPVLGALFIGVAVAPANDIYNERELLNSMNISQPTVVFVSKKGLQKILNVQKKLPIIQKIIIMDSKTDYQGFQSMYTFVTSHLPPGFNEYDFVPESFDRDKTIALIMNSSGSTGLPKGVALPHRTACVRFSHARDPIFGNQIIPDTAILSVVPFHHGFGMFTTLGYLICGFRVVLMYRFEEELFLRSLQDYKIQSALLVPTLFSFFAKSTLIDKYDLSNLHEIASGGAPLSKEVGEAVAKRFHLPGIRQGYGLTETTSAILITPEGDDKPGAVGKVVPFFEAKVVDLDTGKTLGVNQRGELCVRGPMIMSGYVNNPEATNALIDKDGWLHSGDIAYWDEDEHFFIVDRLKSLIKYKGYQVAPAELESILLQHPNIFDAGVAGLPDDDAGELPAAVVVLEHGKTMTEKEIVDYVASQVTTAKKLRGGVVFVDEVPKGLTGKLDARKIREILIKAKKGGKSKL
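Biochemical qHTS of compounds, final roughly 60 µM downward over six points, against 10 nM purified firefly luciferase using Km concentrations of substrates (10 uM D-luciferin, 10 uM ATP) in Tris acetate pH 7.5 buffer; luminescence output.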
* = called active by the depositor; ? = inconclusive; . = no result given; [ ] = remark or other dose. Calls follow the shape of the dose curve; as a rule, active = well fitted curve in the direction sought with a large enough effect; inconclusive = small, poorly fitted or top-dose-only effect, or another doubt; inactive = no such curve, though single readings can be large; an effect the other way counts as inactive or inconclusive. Potency is read from the fitted curve at half-maximal effect.

SMILES	ELG1 genotox	SMN2 splice up	Rab9 promoter act	NPC1 prom act	FLuc modulator
CC(C)(O)C#Cc1ccc([C@@H]2C[C@H]3CN(c4ccccc4)C(=O)[C@]34CCCN24)s1	-3%	?	-32%	-37%	3%
CC(C(=O)Nc1cc(C(F)(F)F)ccc1Cl)n1nnc2sc3c(c2c1=O)CCCC3 (stereo not drawn)	.	8%	.	.	-9%
COc1ccc(C(=O)Nc2ccccc2C(=O)N2CCOCC2)cc1OC	-1%	.	-5%	-4%	-2%
COc1ccc(NC(=O)N2CC3(CCN(C(=O)c4cccc(F)c4)CC3)C2)cc1	.	-6%	.	.	.
COc1cc(Nc2nn(-c3ccc(OC(F)(F)F)cc3)nc2C(C)=O)cc(OC)c1	.	6%	.	.	9%
Cc1nc(Cl)sc1C(=O)Nc1ccc(C(F)(F)F)cc1	0%	.	1%	2%	-19%
Cc1ccc(OCC(=O)Nc2ccc(Cl)cc2)c([N+](=O)[O-])n1	?	.	?	2.8µM*	.
Cc1nn2c(=O)cc(COC(=O)c3cccc(NC(=O)c4ccc(F)cc4)c3)nc2s1	.	.	.	.	-5%
COc1ccc(-c2noc(-c3ccc(NC4CCCCC4)c([N+](=O)[O-])c3)n2)cc1	.	.	.	.	0%
O=S(=O)(Nn1c(O)c(C=C2N=c3ccccc3=N2)sc1=S)c1ccccc1	-5%	.	1%	-2%	15µM*
c1ccc2c3c([nH]c2c1)[C@@H]1[C@H]2CC[C@H]([C@H]4CCCN[C@H]42)N1CC3	.	-2%[20.6 µM]	.	.	.
CC(CN1CCOCC1)OC(=O)COc1ccc(F)cc1 (stereo not drawn)	1%	-2%	-9%	-1%	-1%
CCCNc1ccc(-c2nc(-c3ccccn3)no2)cc1[N+](=O)[O-]	.	.	.	.	-1%
COc1ccc(CCC(=O)Nc2sccc2C#N)cc1	6.5µM*	16µM*	2µM*	4µM*	17µM*
COc1ccc2c(c1)c(=O)oc1c(C)c(OC(C)C(=O)N[C@@H](Cc3c[nH]c4ccc(O)cc34)C(=O)O)ccc12 (stereo partly drawn)	-2%	.	-3%	9%	12µM*
Cc1ccc(-n2c(C)cc(/C=N/Nc3ccc([N+](=O)[O-])cn3)c2C)cc1	1%	-9%	3%	2%	0%
O=C(Nc1ccccc1)N1CCC2(CC1)CCN(C(=O)c1cnccn1)CC2	.	-11%	.	.	.
Cc1oc2cc3oc(=O)c(CC(=O)N4CCCCC4)c(C)c3cc2c1C	.	2%	.	.	-9%
COc1ccc2cc(-c3nc4ccccc4n3C)c(=O)oc2c1	?	13µM*	1.3µM*	2µM*	5.4µM*
CCC(=O)N1c2ccccc2CC1C(=O)NCCc1ccc(SC)cc1 (stereo not drawn)	.	.	.	.	-2%
O=c1[nH]c2ccc(NCc3ccc(F)cc3)cc2[nH]1	-6%	.	15%	14%	17µM*
COc1ccccc1CN1CCC(CNC(=O)c2cnn(-c3ccc(Cl)cc3)c2C2CCN(C(=O)OC(C)(C)C)CC2)CC1	.	.	.	.	-1%
Cc1nc(-c2ccccc2)sc1-c1ccc(SCC(=O)NCc2ccc(F)cc2)nn1	.	.	.	.	2%
O=C(CC(=O)c1ccncc1)c1ccccc1	.	9%[9.22 µM]	.	.	.
CC(C)Sc1nc(SCC(=O)O)c2c3c(sc2n1)COC(C)(C)C3	?	.	?	?	13µM*
CC(C)(C)n1ncc2c(=O)n(CC(=O)NCc3ccccc3)cnc21	?	2.8µM*	?	0.45µM*	4.8µM*
Clc1c(CSc2nc3ccccc3o2)nc2sccn12	5.8µM*	10µM*	2µM*	1.6µM*	9.5µM*
COc1ccc(/C=C2\SC(N)=NC2=O)cc1	4%	.	25%	2%	15µM*
COc1cccc(NC(=O)C2COc3ccccc3O2)c1 (stereo not drawn)	?	.	24%	?	27µM*
COc1ccc(/C=C2\SC(=S)N(CC(=O)OCC(=O)Nc3ccc([N+](=O)[O-])cc3OC)C2=O)cc1	3%	5%	13%	5%	24µM*
